An excerpt weighted towards active compounds, which were near 20% of everything screened.
Shiga inhibitor – Shiga toxin inhibition; Vero cells, Shiga toxin protein synthesis inhibition reporter; inhibition, % at 38.7 µM; hit rate 9.2% among 290,000; AID 2315; in the data active = inhibition mostly above about 28%, no sharp cut-off; inactive = mostly below about 43%; note: 0% is about no effect
Pf growth 96h – P. falciparum growth inhibition at 96 hour, primary screen for plastid delayed-death inhibitors; hit rate 6.9% among 320,000; AID 504834; P. falciparum luciferase reporter growth, 96 h; Potency, µM (titrated, usually from 28.7 µM), inactives show top-dose activity change, negative = inhibition, actives largely listed as inhibitors; note: potency is the fitted concentration of half-maximal effect; % is set by controls: 0 for no effect and ±100 for the full control effect
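Two parasite generations (96 h, 37 C, 5% CO2) of compound exposure in infected erythrocytes (0.05% parasitemia, 2% hematocrit). Luciferase-reporter P. falciparum; decreased luminescence indicates inhibited growth, aimed at apicoplast-acting delayed death.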
Cycloheximide cs – counter-screen hit for Shiga toxin inhibitors, cycloheximide; cell reporter, cycloheximide protein synthesis inhibition counterscreen; max response, %; hit rate 12% among 300,000; in the data active = max response mostly above about 13%, no sharp cut-off; inactive = mostly below about 14%; note: read at 38.3 µM for the half of the compounds with a filed dose; 0% is about no effect
Pf growth 48h – P. falciparum growth inhibition at 48 hours (one generation). hit rate 5.9% among 310,000. Potency, µM (doses to about 28.7 µM), for the others: at the highest dose activity change, negative = inhibition, most hits filed as inhibitors. P. falciparum luciferase growth in erythrocytes, 48 h; note: potency is the fitted concentration of half-maximal effect; % is set by controls: 0 for no effect and ±100 for the full control effect
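Compounds are pin-transferred into medium, infected erythrocytes (2% hematocrit, 0.1% parasitemia final) are added, and plates sit one parasite generation at 37 C in 5% CO2. Detection reagent is then added and luminescence measured.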
HCMV antiviral – blocks human cytomegalovirus replication; HFF cells, HCMV-luciferase reporter, 72 h; stronger effect = lower value; activity change, negative = inhibition, % at 57.5 µM; hit rate 4.5% among 410,000; AID 1259415; in the data active = activity change below about -60%; inconclusive = no clear call, values can overlap the other calls; inactive = above about -39%; note: % is set by controls: 0 for no effect and ±100 for the full control effect
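Compounds were evaluated in HFFs infected with an HCMV luciferase reporter virus (MOI 1 PFU/cell). Luciferase in lysates collected 72 h post infection served as the replication measure.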
The depositor's hits bear a star; i = inactive; u = inconclusive; x = no result given; ! = a repeat was not active; [ ] = another dose, or the depositor's remark. Unless noted, calls come from the whole dose curve; as a rule, active = well fitted inhibition curve with a large enough effect; inconclusive = small, poorly fitted or top-dose-only effect, or another doubt; inactive = no such curve, though single readings can be large or run the other way.

SMILES	Shiga inhibitor	Pf growth 96h	Cycloheximide cs	Pf growth 48h	HCMV antiviral
COc1cc2c(cc1OC)C(COc1ccc(C(C)C)cc1)NCC2 (stereo not given)	-3	12µM*	-2	u	-36
CCc1ccc2occ(CC(=O)Nc3sc4c(c3C(=O)OC)CCC4)c2c1	x	x	x	x	-13
O=C(Nc1nnc(C2CCCCC2)s1)c1ccco1	80*	u	34*	69%	84
COC(=O)C1=C(c2cc3ccccc3s2)C[C@@H]2CC[C@H]1N2C(=O)NC1CC1	x	x	x	x	-63*
COCCn1c(SCc2nc(N)nc(Nc3ccccc3C)n2)nc2ccccc2c1=O	-10	u	-2	6%	-9
CCOC(=O)c1cc(-c2ccc(F)cc2)n(CCC(=O)NCCc2ccc(C)cc2)c1C	x	x	x	x	0
CCn1c(=O)n(CC)c2cc([N+](=O)[O-])c(N3CCNCC3)cc21	7	5.9µM*	5	-18%	60
CC(=O)O[C@H]1CC[C@]2(C)[C@H]3CC=C4[C@@H]5[C@@H](C)[C@H](C)CC[C@]5(C(=O)O)CC[C@@]4(C)[C@]3(C)CC[C@H]2C1(C)C	-2	u	-3	u	x
COc1ccc(N2CCN(C(=O)c3ccccc3NC(=O)c3ccccc3)CC2)cc1	-8	u	7	22%	24
CC(C)CCOP(N)(=O)Oc1ccccc1 (stereo not given)	-5	2.1µM*	-1	-23%	0
CCOC(=O)Cn1cncc1-c1ccc([N+](=O)[O-])cc1	84*	-8%	72*	29%	-17
COc1cc(OC)c(C2CC(=O)N3CN(c4ccc(C)cc4)CSC3=C2C#N)cc1OC (stereo not given)	41*	33%	12	37%	64
COc1ccc(/C=N/Nc2nc(Nc3ccccc3)nc(N3CCCC3)n2)cc1	69	0%	17	u	0
c1ccc(-c2cn3c4c(sc3n2)CCCC4)cc1	-2	-16%	12*	-15%	u
COc1cc(CCN2C(=O)N[C@@H](c3cccc(C(F)(F)F)c3)C(C(C)=O)=C2C)cc(OC)c1OC	3	10µM*	-1	13µM*	x
COc1ccc(-c2nc(CS(=O)CC(=O)NCCCN3CCCC(C)C3)c(C)o2)cc1OC (stereo not given)	-9	u	0	1%	1
CCC(=O)N1N=C(c2cccs2)CC1c1ccc(OC)cc1 (stereo not given)	5	u	1	-22%	91
O=C(NCC1CCCO1)c1ccc(CSCc2cccc(F)c2)o1 (stereo not given)	18	9%	25	-8%	u
S=c1[nH]nc(-c2ccncc2)n1/N=C/c1cccc(Cl)c1	-3	5%	1	u	u
Cc1cc2[nH]c3c(=O)n(Cc4ccccc4F)ncc3c2s1	2	x	-1	x	x
CCOc1ccc(OCC(=O)Nc2ccc(S(N)(=O)=O)cc2)cc1	-4	278%	-3	9%	u
CC[N+](CC)(CC)CCCCOc1ccc2c(c1)C(=O)c1cc(OCCCC[N+](CC)(CC)CC)ccc1-2	22	u	0	0.066µM*	u
O=C(NCCCN1CCCC1=O)[C@H](CSCc1ccccc1)N1Cc2ccccc2C1=O	-2	7%	-1	1%	-10
Cc1cccc(C)c1NC(=O)C1(C)CSCC(=O)N1C1CCN(Cc2ccccc2)CC1 (stereo not given)	x	x	x	x	-68*
COc1ccc(NC(=S)NC(NC(=O)CCl)C(Cl)(Cl)Cl)c([N+](=O)[O-])c1 (stereo not given)	-2	22%	-3	-27%	x
SMILES	Shiga inhibitor	Pf growth 96h	Cycloheximide cs	Pf growth 48h	HCMV antiviral
COc1ccc(-c2coc3cc(O)ccc3c2=O)cc1	x	x	x	x	37
O=C(NCc1ccncc1)C1CCN(S(=O)(=O)c2ccccc2)CC1	x	u	x	6%	-12
O=C(Cn1cc(C(F)(F)F)ccc1=O)NCC1CCCO1 (stereo not given)	x	-24%	x	-11%	14
CC1(C)Oc2ccc3ccc(=O)oc3c2/C(=C/Nc2ccc(O)cc2)C1=O	-2	-14%	-4	u	-85*
COC(=O)CCC/C=C1/SCC(NC(=O)c2ccccc2)C1=O (stereo not given)	-6	9.3µM*	6	x	-22
CC(C)Cc1nn2c(=O)cc(COC(=O)c3cccc(NC(=O)c4ccccc4)c3)nc2s1	x	x	x	x	-9
CCN1CCN(c2ccc(S(=O)(=O)N3CCCCC3)cc2NC(=O)CC(C)c2ccccc2)CC1 (stereo not given)	x	u	x	9.3µM*	-17
COc1ccc(CNCCC(c2ccccc2)c2ccc3c(c2)OCO3)cc1 (stereo not given)	-36	u	-8	u	-18
COc1ccc(OC)c(NC(=O)CC2SC(=Nc3ccccc3)N(CCc3ccccn3)C2=O)c1 (stereo not given)	-11	4.7µM*	7	15µM*	u
O=C(N/N=C/c1ccc(OC(F)F)cc1)c1cccc(S(=O)(=O)N2CCOCC2)c1	-6	9%	9	-40%[5.75 µM]	46
CC(NCc1ccc(Cl)cc1)C(O)c1ccccc1 (stereo not given)	-11	3.7µM*	1	2.6µM*	-7
COc1ccc(CNCCC(c2ccc(OC(C)C)cc2)c2ccccc2OC)cc1 (stereo not given)	-10	u	-7	u	-99*
O=C1/C(=C/c2ccccn2)COc2ccccc21	78*	-4%	27*	48%	u
CCOC(=O)N1CCN(CCC(=O)Nc2ccccc2OC)CC1	-1	13µM*	1	14%	18
c1ccc(-n2cnnn2)cc1	x	-16%	x	-9%	x
CCCS(=O)(=O)c1nc(S(=O)(=O)c2ccc(C)cc2)c(NCCCN2CCCC2=O)s1	-10	9.3µM*	-1	-16%	-38
CSc1cccc(NC(=O)COc2ccccc2C)c1	47*	30%	16*	13%	-21
O=C(Nc1ccc(N2CCOCC2)c(F)c1)c1ccncc1	61*	27%	18*	20%	-20
COc1ccc(N2CSC3=C(C#N)C(c4cc(OC)c(OC)cc4OC)CC(=O)N3C2)c(OC)c1 (stereo not given)	33	56%	-1	x	12
COc1ccc2sc(N3C(=O)C4CC=C(C)CC4C3=O)nc2c1 (stereo not given)	26	11%	-2	u	19
Cc1cccc(OCC(=O)N2CCC(c3ccccc3)C2)c1 (stereo not given)	79*	u	30*	100%	83
CCN(CC)C(=O)C1=C(C)N(Cc2ccccc2)C(=O)C(CC(=O)NCc2cccc3ccccc23)C1 (stereo not given)	x	x	x	x	-17
O=C(CS(=O)c1cccc(C(F)(F)F)c1)Nc1ccccc1Cl (stereo not given)	18	-1%	-1	2%	-6
CC(C)CCNC(=O)C(=O)NCC1OCCCN1S(=O)(=O)c1cccs1 (stereo not given)	-11	u	1	u	29
COc1ccc(S(=O)(=O)N2CCOCC2)cc1NC(=O)CN1CCC(Cc2ccccc2)CC1	-13	4.7µM*	-3	12µM*	-66*
O=C1CCC(=O)N1c1ccccc1OS(=O)(=O)c1ccccc1	-14	20%	-3	20%	-97*
Cc1ccccc1OCCOc1cccc(/C=N/NC(=O)Cc2nnc(N)s2)c1	137*	i	38*	224%	62
COC(=O)C1=C(c2ccc(F)cc2OCc2ccccc2)C[C@@H]2CC[C@H]1N2C(=O)NCc1cccc(F)c1	x	u	x	2.3µM*	-23
Oc1ccc(COC2CCN(Cc3ccccc3)C2)c2cccnc12 (stereo not given)	x	12µM*	x	8.3µM*	x
CCCCSc1ccc2nc(-c3ccc(C#N)cc3)cn2c1	58	-25%	58*	18%	-4
